# Inconclusive results are not listed. Entries that show only a call come without a potency. Unmarked numbers belong to inactive results. Calls of active or inactive are those of the source. Calls follow the shape of the dose curve; as a rule, active = well fitted curve in the direction sought with a large enough effect; inconclusive = small, poorly fitted or top-dose-only effect, or another doubt; inactive = no such curve, though single readings can be large; an effect the other way counts as inactive or inconclusive.
# Key:
# [1] = target: N-terminal Xaa-Pro-Lys N-methyltransferase 1 (Homo sapiens) (UniProt Q9BV86); experiment: qHTS Assay for Inhibitors of N-terminal methyltransferase 1 (NTMT1): LOPAC validation of the NTMT1 SAHH-coupled ThioGlo3 Assay (AID 1347143);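 also: SAH from peptide methylation measured as thiol fluorescence via SAHH coupling and ThioGlo3; nearly all actives have a fitted effect of over 70% in size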
# Sequence of N-terminal Xaa-Pro-Lys N-methyltransferase 1 (Homo sapiens) (Q9BV86 whole entry, looked up): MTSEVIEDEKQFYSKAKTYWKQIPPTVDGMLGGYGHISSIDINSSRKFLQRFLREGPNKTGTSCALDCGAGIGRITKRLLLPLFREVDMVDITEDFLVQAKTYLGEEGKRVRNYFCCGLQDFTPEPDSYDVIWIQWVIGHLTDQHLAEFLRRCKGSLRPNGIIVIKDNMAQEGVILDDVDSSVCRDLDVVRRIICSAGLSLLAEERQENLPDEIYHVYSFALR
# How it was run: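 NTMT1 125nM + cpds (various conc.), 1 min RT; add SAM 100uM/SAHH 10uM/ThioGlo3 15uM (addition mix). SAHH-coupled thiol detection, Ex340/Em450, t0 and 30 min RT; signal normalized to background. LOPAC 1280-cpd pilot.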
# [2] = tested on: Zika virus NS2B-NS3 protease (unlinked); experiment: Optimization of GU AMC qHTS for Zika virus inhibitors: Unlinked NS2B-NS3 protease assay (AID 1347151); also: series mostly up to about 52 µM; nearly all actives have a fitted effect of over 80% in size
# How it was run: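 Unlinked protease (25 nM final); buffer 10 mM Tris-HCl pH 8.0 + 0.01% Tween 20; AMC substrate; 15 min RT, dark; Δfluorescence normalized to no-inhibitor/no-enzyme controls; 4-parameter Hill fit.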
# [3] = qHTS of pediatric cancer cell lines to identify multiple opportunities for drug repurposing: Confirmatory screen for U-2 OS cells (AID 1347122); also: nearly all actives have a fitted effect of over 65% in size; also: potency is read from the fitted curve at half-maximal effect
# How it was run: (§1)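 Cells (500-1,000/well) rested 5 h, then received compounds for 48 h; metabolically active cells were measured by CellTiter-Glo luminescence. Final concentrations spanned up to 46 µM (MIPE, 11-point) or 0.59 nM-46 µM (NPC, 8-point) in primary screens, 11-point in follow-ups.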
# [4] = qHTS of pediatric cancer cell lines to identify multiple opportunities for drug repurposing: Confirmatory screen for Rh41 cells (AID 1347123);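 also: 48 h compound exposure; nearly all actives have a fitted effect of over 60% in size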; also: potency is read from the fitted curve at half-maximal effect
# How it was run: as §1
# [5] = qHTS of pediatric cancer cell lines to identify multiple opportunities for drug repurposing: Confirmatory screen for RD cells (AID 1347124);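 also: cells exposed to compound for 48 h before viability readout; nearly all actives have a fitted effect of over 65% in size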; also: potency is read from the fitted curve at half-maximal effect
# How it was run: as §1
# [6] = qHTS of pediatric cancer cell lines to identify multiple opportunities for drug repurposing: Confirmatory screen for Rh18 cells (AID 1347125); also: nearly all actives have a fitted effect of over 55% in size; also: potency is read from the fitted curve at half-maximal effect
# How it was run: as §1
# [7] = qHTS of pediatric cancer cell lines to identify multiple opportunities for drug repurposing: Confirmatory screen for Rh30 cells (AID 1347126); also: nearly all actives have a fitted effect of over 55% in size; also: potency is read from the fitted curve at half-maximal effect
# How it was run: as §1
# [8] = qHTS of pediatric cancer cell lines to identify multiple opportunities for drug repurposing: Confirmatory screen for Saos-2 cells (AID 1347127); also: nearly all actives have a fitted effect of over 60% in size; also: potency is read from the fitted curve at half-maximal effect
# How it was run: as §1
# [9] = qHTS of pediatric cancer cell lines to identify multiple opportunities for drug repurposing: Confirmatory screen for OHS-50 cells (AID 1347128);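 also: compound exposure lasted 48 h at 37 degrees C; nearly all actives have a fitted effect of over 55% in size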; also: potency is read from the fitted curve at half-maximal effect
# How it was run: as §1
# [10] = qHTS of pediatric cancer cell lines to identify multiple opportunities for drug repurposing: Confirmatory screen for SK-N-SH cells (AID 1347129);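 also: cells exposed to compound for 48 h before viability read; nearly all actives have a fitted effect of over 60% in size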; also: potency is read from the fitted curve at half-maximal effect
# How it was run: as §1
# [11] = tested on: Zika virus NS2B-NS3 protease; experiment: Primary screen GU AMC qHTS for Zika virus inhibitors (AID 1347154); also: nearly all actives have a fitted effect of over 70% in size; also: potency is read from the fitted curve at half-maximal effect
# How it was run: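 Fluorogenic AMC-substrate cleavage by noncovalent NS2B-NS3 protease complex (25 nM, pH 8.0 Tris buffer with Tween 20) followed for 15 minutes at room temperature (~20% conversion). Percent inhibition from ex340/em450 signal change, fitted by 4-parameter Hill equation.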
# [12] = qHTS of pediatric cancer cell lines to identify multiple opportunities for drug repurposing: Confirmatory screen for control Hh wild type fibroblast cells (AID 1347121); also: nearly all actives have a fitted effect of over 70% in size
# How it was run: as §1
# Furin (Homo sapiens) = Furin (Homo sapiens) (UniProt P09958); experiment: Furin counterscreen qHTS for Zika virus inhibitors (AID 1347149); also: nearly all actives have a fitted effect of over 70% in size; also: potency is read from the fitted curve at half-maximal effect;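 as to activity change, negative = inhibition: purified recombinant full-length human furin enzyme at 5 nM; fluorescence gain from furin cutting a BOC-RVRR-AMC peptide substrate over 15 min; top concentration of the series differs between compounds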
# Sequence of Furin (Homo sapiens) (P09958 whole entry, looked up): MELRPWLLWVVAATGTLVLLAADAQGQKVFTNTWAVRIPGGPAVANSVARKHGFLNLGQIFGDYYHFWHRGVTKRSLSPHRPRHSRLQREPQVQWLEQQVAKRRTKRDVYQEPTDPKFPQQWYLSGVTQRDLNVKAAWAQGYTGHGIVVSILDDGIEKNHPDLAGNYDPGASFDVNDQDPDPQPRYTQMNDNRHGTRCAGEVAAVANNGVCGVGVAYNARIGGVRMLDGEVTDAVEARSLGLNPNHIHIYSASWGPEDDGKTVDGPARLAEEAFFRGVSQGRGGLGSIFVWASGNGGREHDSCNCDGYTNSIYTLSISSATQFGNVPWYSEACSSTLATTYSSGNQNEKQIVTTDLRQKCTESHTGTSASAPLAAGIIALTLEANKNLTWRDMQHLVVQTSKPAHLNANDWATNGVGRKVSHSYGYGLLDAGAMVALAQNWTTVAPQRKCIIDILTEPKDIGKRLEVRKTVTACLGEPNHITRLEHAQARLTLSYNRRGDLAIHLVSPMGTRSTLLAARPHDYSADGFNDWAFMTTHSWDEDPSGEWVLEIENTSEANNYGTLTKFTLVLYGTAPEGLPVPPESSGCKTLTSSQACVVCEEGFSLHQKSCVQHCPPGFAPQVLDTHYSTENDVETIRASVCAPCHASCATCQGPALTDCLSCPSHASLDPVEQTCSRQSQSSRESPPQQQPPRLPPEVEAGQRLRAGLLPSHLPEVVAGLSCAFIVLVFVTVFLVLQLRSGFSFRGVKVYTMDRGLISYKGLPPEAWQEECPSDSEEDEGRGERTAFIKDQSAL
# How it was run: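 Counterscreen measures cleavage of 2 microM BOC-RVRR-AMC, below its ~15 microM Km, by 5 nM full-length human furin at pH 7.0 after a 15-min compound preincubation. Inhibition derives from the 15-min fluorescence increase at 37C.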
# [13] = Confirmatory screen GU Rhodamine qHTS for Zika virus inhibitors qHTS (AID 1347157); also: nearly all actives have a fitted effect of over 70% in size; also: potency is read from the fitted curve at half-maximal effect
# How it was run: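 A qHTS format was used, with compound concentrations ranging up to 114 microM. Each compound was preincubated with 25 nM NS2B-NS3 protease, and the substrate was then added at 1.5 microM. Curves were fitted with a 4-parameter Hill model.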
# [14] = Confirmatory screen NINDS Rhodamine qHTS for Zika virus inhibitors (AID 1347161); also: potency is read from the fitted curve at half-maximal effect; nearly all actives have a fitted effect of over 60% in size
# How it was run: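 Purified linked NS2B-NS3 protease (NS2B hydrophilic domain joined to NS3 protease by flexible linker), 25 nM in 10 mM Tris-HCl pH 8.0, 0.01% Tween 20. Compounds titrated, 15 min preincubation at room temperature; 1.5 microM Rhodamine110 substrate, FITC fluorescence change over 15 min.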
# [15] = tested on: Zika virus NS2B-NS3 protease (linked construct); experiment: Confirmatory screen NINDS AMC qHTS for Zika virus inhibitors (AID 1347152); settings: Purified linked NS2B-NS3, AMC substrate fluorescence
# How it was run: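 Enzyme (1 nM, linked construct) was preincubated with compound for 15 minutes at room temperature in 10 mM Tris-HCl pH 8.0 with 0.01% Tween 20. Bz-Nle-Lys-Arg-Arg-AMC was then added to 10 microM, and AMC fluorescence was recorded immediately and after 15 minutes.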
# [16] = tested on: Zika virus NS2B-NS3 protease (unlinked complex); experiment: Confirmatory screen GU AMC qHTS for Zika virus inhibitors (AID 1347153); settings: Recombinant NS2B-NS3 protease, AMC substrate fluorescence
# How it was run: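 Compounds were preincubated 15 min at room temperature with 25 nM noncovalent NS2B-NS3 protease at pH 8.0; AMC substrate added at 10 microM and 15-min fluorescence gain (340/450 nm) converted to percent inhibition, fitted 4-parameter.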
# [17] = tested on: Zika virus NS2B-NS3 protease (unlinked complex); experiment: Primary screen GU Rhodamine qHTS for Zika virus inhibitors: Unlinked NS2B-NS3 protease assay (AID 1347159); also: nearly all actives have a fitted effect of over 60% in size
# How it was run: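 Percent inhibition came from the 15-min rise in Rhodamine110 fluorescence (1.5 microM substrate, ~15% conversion), normalized to no-inhibitor and no-enzyme wells and Hill-fitted. Unlinked protease, 25 nM, pH 8.0 Tris buffer; compounds up to 114 microM, 15-min preincubation.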
# [18] = tested on: Zika virus NS2B-NS3 protease (linked construct); experiment: Primary screen NINDS Rhodamine qHTS for Zika virus inhibitors (AID 1347160); also: nearly all actives have a fitted effect of over 55% in size
# How it was run: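 Rhodamine110-peptide cleavage (1.5 µM substrate) by 25 nM linked NS2B-NS3 enzyme at pH 8.0 (Tris, Tween 20), after 15 min RT preincubation with compounds; 15-min fluorescence change normalized to controls and Hill-fitted.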
structure (smiles),measurement,setting,value
NC(N)=NCc1cccc(I)c1,outcome,[1],inactive
same,outcome,[2],inactive
C[C@@]12C(=O)OC(=O)[C@]1(C)C1CCC2O1,Potency,[3],2.93 µM (active)
same,Potency,[4],2.08 µM (active)
same,Potency,[5],6.57 µM (active)
same,Potency,[6],3.29 µM (active)
same,Potency,[7],3.69 µM (active)
same,Potency,[8],2.93 µM (active)
same,Potency,[9],4.65 µM (active)
same,Potency,[10],inactive
same,Potency,[11],inactive
CC(C)(C)NC[C@H](O)COc1nsnc1N1CCOCC1,outcome,[2],inactive
same,Potency,[11],inactive
O=[N+]([O-])c1ccc(/C=N\O)o1,Potency,[12],inactive
same,Potency,[3],4.14 µM (active)
same,Potency,[4],5.85 µM (active)
same,Potency,[5],0.414 µM (active)
same,Potency,[6],inactive
same,Potency,[7],1.17 µM (active)
same,Potency,[9],inactive
same,Potency,[10],inactive
same,Potency,[11],inactive
CC(C)=CCOc1ccc(/C=C/C(=O)c2ccc(OCC=C(C)C)cc2OCC(=O)O)cc1,Potency,Furin (Homo sapiens),66.3 µM (active)
same,Potency,[13],5.62 µM (active)
same,Potency,[14],6.31 µM (active)
Cc1ncc(CO)c(C=O)c1O,Potency,[11],14.4 µM (active)
CCCCC(CC)CN1CN(CC(CC)CCCC)CC(C)(N)C1 (centres undefined),Potency,[11],inactive
C=C[C@@]1(C)CC(=O)[C@]2(O)[C@@]3(C)[C@@H](O)CCC(C)(C)[C@@H]3[C@H](O)[C@H](OC(C)=O)[C@@]2(C)O1,Potency,[12],inactive
same,Potency,[3],inactive
same,Potency,[4],inactive
same,Potency,[10],inactive
same,Potency,[11],inactive
CCc1oc2ccccc2c1C(=O)c1cc(Br)c(O)c(Br)c1,Potency,Furin (Homo sapiens),24.1 µM (active)
same,Potency,[15],9.61 µM (active)
same,Potency,[16],17.1 µM (active)
same,Potency,[11],10.6 µM (active)
same,Potency,[14],1.75 µM (active)
NC(N)=NN=C(/C=C/c1ccc([N+](=O)[O-])o1)/C=C/c1ccc([N+](=O)[O-])o1,Potency,[3],inactive
same,Potency,[4],1.65 µM (active)
same,Potency,[5],4.14 µM (active)
same,Potency,[6],4.65 µM (active)
same,Potency,[7],2.08 µM (active)
same,Potency,[9],5.22 µM (active)
same,Potency,[10],2.35 µM (active)
CCCCCCCCCCCCCCCCO,Potency,[11],inactive
CCN[C@@H]1C[C@H](N)[C@@H](OC2OC(CN)=CCC2N)[C@H](O)[C@H]1O[C@H]1OC[C@](C)(O)[C@H](NC)[C@H]1O (some centres undefined),"activity, negative = cytotoxic",[12],8.41% [at 0.556 µM]
same,outcome,[3],inactive [at 0.556 µM]
same,"activity change, negative = cytotoxic",[4],13.6% [at 0.556 µM]
same,"activity change, negative = cytotoxic",[5],11.8% [at 0.556 µM]
same,"activity change, negative = cytotoxic",[6],4.31% [at 0.556 µM]
same,"activity change, negative = cytotoxic",[7],25.4% [at 0.556 µM]
same,"activity change, negative = cytotoxic",[8],11.1% [at 0.556 µM]
same,"activity change, negative = cytotoxic",[9],3.87% [at 0.556 µM]
same,"activity change, negative = cytotoxic",[10],6.98% [at 0.558 µM]
same,"activity change, negative = inhibition",[11],-3.5% [at 0.59 µM]
CCOC(=O)C(C#N)=C(c1ccccc1)c1ccccc1,Potency,[11],inactive
CN=C(N)NCCC[C@H](N)C(=O)O,outcome,[1],inactive
same,outcome,[2],inactive
same,Potency,[11],inactive
COc1ccc(-c2cc(C(F)F)nn2-c2ccc(S(N)(=O)=O)cc2)cc1F,Potency,[11],inactive
CCN(CC)CCOc1ccc2c(c1)C(=O)c1cc(OCCN(CC)CC)ccc1-2,Potency,[12],inactive
same,Potency,[3],inactive
same,Potency,[4],23.3 µM (active)
same,Potency,[5],inactive
same,Potency,[8],inactive
same,Potency,[10],18.7 µM (active)
O=C(CCCN1CC=C(n2c(=O)[nH]c3ccccc32)CC1)c1ccc(F)cc1,Potency,[12],inactive
same,Potency,[4],18.5 µM (active)
same,Potency,[5],inactive
same,Potency,[6],inactive
same,Potency,[7],inactive
same,Potency,[8],inactive
same,Potency,[9],inactive
same,Potency,[11],inactive
same,outcome,[17],inactive
same,outcome,[18],inactive
CCNC(=O)NCc1cccc(Cl)c1,Potency,[11],inactive
CC1(C)OC[C@@H]2O[C@@]3(C(=O)O)OC(C)(C)O[C@H]3[C@@H]2O1,Potency,[11],inactive
O[C@@H](c1cc(C(F)(F)F)nc2c(C(F)(F)F)cccc12)[C@H]1CCCCN1,Potency,Furin (Homo sapiens),inactive
same,outcome,[2],inactive
CCOC(=O)[C@H](CCc1ccccc1)N[C@@H](C)C(=O)N1[C@H](C(=O)O)C[C@H]2CCCC[C@@H]21,outcome,[1],inactive
same,outcome,[2],inactive
C[C@@H](O)[C@H]1C(=O)N2C(C(=O)O)=C(S[C@@H]3CN[C@H](CNS(N)(=O)=O)C3)[C@H](C)[C@H]12,Potency,[11],inactive
Oc1c(Cl)cc(Cl)c(Cl)c1Cc1c(O)c(Cl)cc(Cl)c1Cl,Potency,[13],15.8 µM (active)
C=C[C@H]1CN2CC[C@H]1C[C@H]2[C@H](O)c1ccnc2ccc(OC)cc12,Potency,[13],inactive
same,outcome,[17],inactive
CC[C@]12CCCN3CCc4c(n(c5ccccc45)C(=O)C1)[C@@H]32,outcome,[17],inactive
same,outcome,[18],inactive
O=C1[C@H](CC[C@H](O)c2ccc(F)cc2)[C@@H](c2ccc(O)cc2)N1c1ccc(F)cc1,outcome,[18],inactive
